Bioassay records (PubChem BioAssay)
PNC inhibitor – inhibitors of perinucleolar compartment assembly; PC3M PTB-GFP, PNC prevalence imaging, 16 h; stronger effect = lower value; 3.1% of 140,000 active; AID 2417; activity change (PNC), negative = inhibition, % at 10 µM;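 active = readout at or below -70, meaning at least 70% loss of cells showing the perinucleolar compartment, a nuclear body marking cancer cells; inconclusive = readout between -30 and a set limit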;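 note: plate controls were DMSO wells for no effect and camptothecin positive control wells for full effect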
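Compounds are pinned in duplicate onto adhered PC3M cells stably expressing GFP-tagged PTB and incubated 16 h at 37 C. Cells are then fixed, nuclei stained with Hoechst, and PNC-positive cells counted.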
HPGD block – inhibitors of human 15-hydroxyprostaglandin dehydrogenase (HPGD); P15428; 4.3% of 150,000 active; purified HPGD, NADH fluorescence kinetic, PGE2 substrate; Potency, µM, for inactives: top-dose activity change, negative = inhibition, usual class: inhibitors; active = well fitted inhibition curve with a large enough effect, not every such curve was filed as active; inconclusive = small, poorly fitted or top-dose-only effect, or another doubt; inactive = no such curve, though single readings can be large or run the other way; note: potency is the fitted concentration of half-maximal effect
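NADH formation kinetics: reaction with 30 uM PGE2 and 1 mM NAD+ (final), 20 nM enzyme, Tris-HCl pH 8 with Tween 20, after 15 min compound preincubation at room temperature. Fluorescence change, last versus first of five reads.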
15-hLO-2 inh – inhibitors of human 15-lipoxygenase 2 (ALOX15B). O15296. purified 15hLO-2, xylenol orange hydroperoxide absorbance. Potency, µM (top dose mostly 57.1 µM), for the others: at the top dose activity change, negative = inhibition, most hits filed as inhibitors. 0.56% of 110,000 active. AID 881; note: potency is the fitted concentration of half-maximal effect; nearly all actives have a fitted effect of over 60% in size
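Screening format was qHTS against 50 nM purified 15hLO-2 in Hepes pH 7.5 with detergent. Activity follows hydroperoxide formation from 45 uM arachidonic acid, measured as 573:405 nm absorbance ratio of the ferric-xylenol orange complex.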
ALOX12 inhib – blocks human 12-lipoxygenase activity; P18054; purified 12-hLO, xylenol orange hydroperoxide absorbance; Potency, µM (highest dose often 57.1 µM), for inactives: at the highest dose activity change, negative = inhibition, actives largely listed as inhibitors; 0.12% of 150,000 active; AID 1452; note: potency is the fitted concentration of half-maximal effect; nearly all actives have a fitted effect of over 55% in size
Target sequence (P18054 whole entry, looked up): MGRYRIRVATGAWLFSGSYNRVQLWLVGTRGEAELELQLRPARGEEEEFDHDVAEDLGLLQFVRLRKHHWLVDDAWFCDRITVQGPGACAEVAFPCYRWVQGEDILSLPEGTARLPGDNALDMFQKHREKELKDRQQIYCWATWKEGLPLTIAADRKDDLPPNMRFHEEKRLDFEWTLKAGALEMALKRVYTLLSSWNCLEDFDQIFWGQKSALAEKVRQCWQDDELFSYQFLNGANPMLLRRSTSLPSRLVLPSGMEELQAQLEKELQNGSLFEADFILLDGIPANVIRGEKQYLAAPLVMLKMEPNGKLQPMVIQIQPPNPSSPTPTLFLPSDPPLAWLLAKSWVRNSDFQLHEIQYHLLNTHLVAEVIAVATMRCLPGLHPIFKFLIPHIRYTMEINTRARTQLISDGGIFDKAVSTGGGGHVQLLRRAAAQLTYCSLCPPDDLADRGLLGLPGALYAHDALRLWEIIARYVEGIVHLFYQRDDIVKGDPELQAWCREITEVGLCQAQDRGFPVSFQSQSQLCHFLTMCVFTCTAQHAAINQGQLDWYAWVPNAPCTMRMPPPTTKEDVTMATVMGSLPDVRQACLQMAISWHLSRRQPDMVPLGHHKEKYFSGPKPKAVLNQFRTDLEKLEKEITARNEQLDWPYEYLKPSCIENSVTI
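Xylenol orange chromogenic assay: hydroperoxide from 12hLO oxidises Fe(II), giving red-shifted Fe(III)-XO absorbance. Conditions: 150 nM enzyme, 40 uM arachidonic acid, 25 mM Hepes pH 7.0, 0.01% Triton X-100, 30 min, room temperature.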
IMPase cell inh – IMPase inhibition in cells. P97697. inhibition (IP1 accumulation), % at 46.1 µM. 120,000 tested, under 10 active. CHO-M1 cells, IP1 accumulation, HTRF TR-FRET ratio. AID 901; active = well fitted curve in the direction sought with a large enough effect in the signal ratio, not every such curve was filed as active; inconclusive = small, poorly fitted or top-dose-only effect, or a change in a side signal; inactive = no such curve, though single readings can be large or run the other way; the % refers to the signal ratio;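 note: cells stimulated with carbachol in lithium chloride buffer; plate controls were DMSO basal wells for no effect and reference inhibitor wells for full effect; higher means more IMPase inhibition seen as more IP1 and lower FRET ratio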
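CHO-M1 cells (CHO stably expressing M1 receptor), compound up to 46 uM final, stimulated with carbachol (50 uM as added) in buffer with 50mM LiCl, pH 7.4, 30 min at 37C. Cytosolic IP1 read by TR-FRET; AC50 from Hill fits.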
IMPase Li cell – cell-permeable IMPase inhibitors with lithium potentiation. Potency, µM (doses to about 59.4 µM), for the others: at the top dose activity, negative = IMPase inhibition, usual class: inhibitors. 0.35% of 210,000 active. AID 1457. CHO-M1 cells, IP1 TR-FRET (IP-One), carbachol + lithium;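 note: IP1 builds up when IMPase is blocked and the TR-FRET signal falls; potency is the fitted concentration of half-maximal effect; plate controls were basal vehicle for no effect and high inhibitor control for full effect; nearly all actives have a fitted effect of over 50% in size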
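Test compounds were applied to CHO-M1 cells previously cultured for 16–30 h at 2000 per well. A small lithium amount accompanied them; after 30 min at 37C, IP1 was quantified by TR-FRET.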
Numbers without * were called inactive; ? = inconclusive; . = no result given; [ ] = remark or other dose. Sampled rows, rich in hits. Any-hit rate of the full collection: about 5.4%. Unless noted, calls come from the whole dose curve; as a rule, active = well fitted curve in the direction sought with a large enough effect; inconclusive = small, poorly fitted or top-dose-only effect, or another doubt; inactive = no such curve, though single readings can be large; an effect the other way counts as inactive or inconclusive. Unless noted, % is set by controls: 0 for no effect and ±100 for the full control effect.

SMILES	PNC inhibitor	HPGD block	15-hLO-2 inh	ALOX12 inhib	IMPase cell inh	IMPase Li cell
Cc1ccc(-c2ccc(/C=C3\SC(N4CCOCC4)=NC3=O)o2)cc1	.	.	.	.	.	6%
Cc1ccc2oc(-c3ccc(Cl)c(NC(=O)c4cc5ccccc5o4)c3)nc2c1	.	.	.	.	6	.
CC(C)(C)Nc1ncnc2c1cnn2-c1ccccc1	?	25µM*	2%	-9%	5	17%[38.3 µM]
COc1ccc([C@@H](C)C(=O)c2ccc(O)cc2O)cc1	.	-17%	.	.	.	15%
N#CCC(=N)N1CCN(c2ccc(Cl)cc2)CC1	-25	-13%	-14%[11.4 µM]	-11%	9[1.84 µM]	3%[38.3 µM]
O=C(CSc1ncn(-c2ccccc2)n1)Nc1ccc(Br)cn1	-11	28µM*	?	-9%	8	22%[38.3 µM]
O=C1OC(Cc2ccccn2)C(O)=C1C1=NCCCCN1 (stereo not given)	7	?	.	6%	.	-3%
Cc1sc2nc(SCC(=O)NCc3ccco3)n(C)c(=O)c2c1C	2	-1%	-3%	-7%	4	-10%[38.3 µM]
O=S(=O)(NCCc1ccc2c(c1)OCCO2)c1cccs1	-81*	-13%	1%	2%	17	-9%
COc1ccccc1-c1nn2c(-c3ccc(C(C)(C)C)cc3)nnc2s1	9	-24%	22%	-3%	4	-19%[38.3 µM]
COc1ccccc1-n1cnc2cc(C(=O)NCc3ccco3)ccc21	3	13µM*	-1%	-8%	11	12%[38.3 µM]
Cc1ccc(SCCC(=O)NCC2CCCO2)cc1 (stereo not given)	-115*	16µM*	0%	-1%	0	8%
COc1ccc(N2CCN(C(=O)c3ccc4nc(N5CCCCC5)sc4c3)CC2)cc1	?	-24%	-4%	5%	2	38%[38.3 µM]
CCOC(=O)c1c(N)sc(C(=O)N2CCCCC2)c1C	31	8.9µM*	.	-1%	-4	0%
O=C(CSc1nnc(-c2ccc(F)cc2)o1)N1CCN(C(=O)c2ccco2)CC1	-14	-3%	-7%	-2%	-4	-4%[38.3 µM]
CNC1C(OC2C(O[C@@H]3C(O)C(O)[C@@H](N=C(N)N)C(O)C3N=C(N)N)OC(C)[C@@]2(O)CO)OC(CO)C(O)C1O (stereo not given in full)	.	-10%	16%	3%	.	4%
N#CC(C#N)=C1C=CC=CN1/C(=C\c1ccco1)C(=O)c1ccccc1	-2	22µM*	.	-5%	16	35%
Clc1ccc(OCc2nn3c(C4CCCCC4)nnc3s2)cc1	-16	20µM*	12%	-4%	3	11%
O=C(CCn1c(=O)oc2ccccc21)NCc1ccc2c(c1)OCO2	18	-12%	-3%	-1%	7	19%[38.3 µM]
Cc1nc2ccccc2c(=O)n1CC(=O)N1CCOCC1	-85*	-3%	5%	2%	-5	14%[38.3 µM]
COc1cc2ccccc2cc1C(=O)Nc1ccc(Cl)c(-c2nc3ccccc3o2)c1	.	.	.	.	-1	.
N/C(=N\OC(=O)c1ccccc1Cl)c1ccc(Cl)cc1	?	16µM*	8%	-1%	9	16%[38.3 µM]
C=CC1=C2C=C(C3CC3)N(C3CCCC3)C=C2C(=O)C(C)(OC(=O)c2ccco2)C1=O (stereo not given)	.	-1%	.	-3%[11.4 µM]	.	3%
C[C@H]1Cc2c(COc3ccccc3)nc3c(c2CO1)CN(C(=O)C1CC1)CC3	.	0%	.	1%[11.4 µM]	.	11%
CCC(=O)Nc1cccc(-c2cc3ccccc3oc2=O)c1	.	.	.	.	.	3%
CC(NC(=O)C1CCC1)c1ccc(Cl)cc1 (stereo not given)	35	14µM*	0%	1%	-3	17%[38.3 µM]
COC(=O)CSc1ccc(S(=O)(=O)N2CCC(C)CC2)cc1[N+](=O)[O-]	-109*	-7%	.	-1%	.	-3%
CC1(C)C(=O)NC2=C1C(=O)C(=O)c1ccccc12	.	-11%	-7%	-13%	?	89%
